Shown are actives, neighbours in structure and some others; about 2.3% of the full set was active somewhere.
Mcl-1 Bim block = disrupts Bim peptide binding to human Mcl-1; Q07820; Bead-based flow cytometry, Bim peptide-Mcl-1 binding; inhibition, % at 10 µM; 190,000 tested, 0.1% active; in the data active means inhibition above about 40%;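 further: 0% = no compound tracer wells and 100% = peptide blocker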
Target sequence (Q07820 whole entry, looked up): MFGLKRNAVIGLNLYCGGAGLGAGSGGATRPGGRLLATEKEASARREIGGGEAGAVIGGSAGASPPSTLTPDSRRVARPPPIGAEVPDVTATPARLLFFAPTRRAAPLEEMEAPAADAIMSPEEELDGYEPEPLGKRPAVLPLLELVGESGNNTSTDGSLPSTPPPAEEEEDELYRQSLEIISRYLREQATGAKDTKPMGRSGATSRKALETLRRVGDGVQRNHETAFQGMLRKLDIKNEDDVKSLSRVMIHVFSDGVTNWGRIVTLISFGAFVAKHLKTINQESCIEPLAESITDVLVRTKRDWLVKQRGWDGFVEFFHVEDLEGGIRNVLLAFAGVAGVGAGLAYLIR
GLD-1 TGE inh = GLD-1-TGE RNA interaction inhibition (C. elegans); purified GLD-1 + fluorescein TGE RNA, fluorescence polarization; 320,000 tested, 0.44% active; inhibition, % at 5.96 µM; Q17339; AID 2280;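 active means percent inhibition above a per-plate cutoff, the plate mean of test compounds plus 3 SD, cut at about 30% in these data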;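 further: 0% = DMSO wells with GLD-1 and probe and 100% = wells lacking GLD-1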
Mcl1 Bid PPI = Mcl-1/Bid interaction inhibition; 220,000 tested, 0.97% active; AID 1021; inhibition, % at 21.7 µM; Q07820; TR-FRET Mcl-1/Bid-Dy647 peptide binding, 1536-well;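 active means compounds that cut the binding signal by more than half at the single screening dose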;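 further: His-tagged Mcl-1 with europium anti-His antibody binding Bid BH3 peptide; 0% = Mcl-1 plus peptide wells and 100% = peptide-only wells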
Bcl-xL primary = Bcl-xL (human) inhibition | Q07817 | GST-Bcl-xL / FITC-Bim BH3 peptide fluorescence polarization | inhibition, % at 10.9 µM | 320,000 tested, 0.7% active | AID 2129;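 active means inhibition above the mean of all tested compounds plus 3 SD, cutoff set per campaign, cut at about 30% in these data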;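 further: 0% = DMSO wells and 100% = unlabeled Bim-BH3 peptide competitor; inhibitors lower millipolarization by displacing the labeled peptide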
Mcl1-Noxa inh = Mcl-1/Noxa interaction inhibition; inhibition, % at 21.7 µM; TR-FRET Mcl-1/Noxa peptide binding, 2 h; Q07820; 220,000 tested, 1.5% active; AID 1022;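 active means compounds that cut the protein-peptide binding signal by more than 50% relative to plate controls in a single-dose test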;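 further: His-tagged Mcl-1 with rhodamine Noxa BH3 peptide and terbium anti-His antibody; 0% = Mcl-1 plus Noxa peptide wells and 100% = peptide-only wells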
MCL1-BIM inh = disrupts human MCL1 binding to BIM-BH3 peptide; Q07820; GST-MCL1 / FITC-Bim-BH3 fluorescence polarization; inhibition, % at 10.9 µM; 320,000 tested, 0.68% active; AID 2057;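 active means inhibition above the mean inhibition of all tested compounds plus 3 SD, set per campaign, cut at about 40% in these data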;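 further: 0% = DMSO wells and 100% = unlabeled Bim-BH3 peptide control; higher means more loss of mP so more displacement of Bim peptide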
Bcl-xL conf = Bcl-xL (human) inhibition, MCL1 counter-screen confirmation; inhibition, % at 10.9 µM; GST-Bcl-xL / FITC-Bim BH3 peptide FP binding; 1,700 tested, 54% active; AID 2166; shares compounds with MCL1-BIM inh;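 active means inhibition above a cutoff equal to the mean inhibition of all tested compounds plus 3 SD, cut at about 30% in these data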;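 further: 0% = DMSO wells and 100% = unlabeled Bim BH3 control peptide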
MCL1 BIM confirm = MCL1-BIM-BH3 interaction inhibition, confirmation; shares compounds with MCL1-BIM inh; GST-MCL1 / FITC-Bim-BH3 fluorescence polarization; inhibition, % at 10.9 µM; 1,700 tested, 61% active; AID 2168;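 active means inhibition above the average of all tested compounds plus 3 SD, cut at about 40% in these data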;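 further: 0% = DMSO wells and 100% = unlabeled Bim-BH3 control peptide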
* hit, by the source's call; · = no result given; + = active, no number.

SMILES	Mcl-1 Bim block	GLD-1 TGE inh	Mcl1 Bid PPI	Bcl-xL primary	Mcl1-Noxa inh	MCL1-BIM inh	Bcl-xL conf	MCL1 BIM confirm
O=C(c1ccc(CS(=O)c2ccccc2Cl)o1)N1CCN(c2ccccn2)CC1 (stereo unspecified)	·	2.5	·	7.1	·	11.5	·	·
O=C(c1ccc(F)cc1)N1CCN(C2CC3CCC2C3)CC1 (stereo unspecified)	5.0	7.5	-17.4	0.6	7.0	5.9	·	·
COc1cccc(C2C3CN(C)CC=C3C(C#N)=C(N)C2(C#N)C#N)c1OC (stereo unspecified)	-2.0	77.6*	-21.3	115.6*	-10.2	134.5*	76.9*	96.8*
CCCCNC(=O)c1ccc2nc(-c3ccco3)c(-c3ccco3)nc2c1	3.0	7.9	-5.1	40.6*	93.1*	59.5*	25.4	34.7
O=C1/C(=C/c2cccc(Cl)c2)CSc2sccc21	·	2.6	-6.3	5.6	7.4	56.2*	8.9	4.8
Nc1nc2c(Cl)ccc(Cl)c2s1	0.0	-0.6	-29.0	5.0	6.8	7.6	·	·
CSc1nc(N)nc2c1ncn2CC(=O)NCCCc1ccccc1	·	0.6	·	·	·	·	·	·
COc1ccc2oc(C(=O)OC(C)C(=O)NCc3ccccc3)c(C)c2c1 (stereo unspecified)	·	-0.3	·	-8.3	·	44.0*	6.0	1.8
COc1ccc(OC)c2c1C(=O)C(Cl)=C(Cl)C2=O	·	17.6	-77.8	39.0*	98.6*	70.8*	47.0*	65.2*
COc1ccc2noc3c2c1C(=O)c1ccccc1-3	·	91.2*	·	115.6*	·	117.3*	109.9*	120.8*
CCC(C)[C@H](NC(=O)[C@@H]1Cc2ccccc2CN1)C(=O)Nc1ccc2c(c1)OCO2 (stereo partly specified)	·	-7.2	·	5.1	·	7.7	·	·
CC(NC(=O)c1cc2sccc2n1C)c1ccc2c(c1)OCCO2 (stereo unspecified)	-3.0	8.0	7.6	3.5	32.4	178.2*	1.1	3.7
CCOc1ccc(NC(=O)c2cccc(-n3cccc3)c2)cc1S(=O)(=O)N1CCOCC1	·	11.5	·	0.4	·	67.4*	3.8	55.7*
COc1cc([C@@H]2[C@H]3CN(C)CC=C3C(C#N)=C(N)C2(C#N)C#N)cc2c1OCO2	-3.0	20.9	-13.0	53.7*	9.4	52.3*	21.3	23.9
Cc1cc(C)n2nc3nc4c(cc3c2n1)CCCC4	-2.0	38.5*	15.5	111.0*	34.7	105.6*	21.5	18.5
CSc1ccc(C2C(C(=O)c3ccco3)=C(O)C(=O)N2c2nnc(SC)s2)cc1 (stereo unspecified)	·	92.7*	·	111.1*	·	92.8*	142.6*	167.7*
COc1ccccc1-n1nnnc1SCC(=O)Nc1ccc(C)c(N)c1	·	92.6*	·	140.6*	·	139.0*	25.0	21.9
CC(Oc1ccccc1F)C(=O)NNC(=O)CCNC(=O)c1ccccc1Cl (stereo unspecified)	·	-2.5	·	0.2	·	-9.0	·	·
O=C(c1cccc(N2C(=O)c3ccccc3C2=O)c1)N1CCCCCC1	-1.0	0.4	-8.9	-0.6	8.5	0.5	·	·
CC(=O)c1ccc2noc(-c3ccc(F)cc3)c2c1	0.0	109.6*	-37.0	97.8*	-0.9	98.3*	82.0*	103.4*

Screening data from PubChem BioAssay.
